From article PMC7862700, “An all-to-all approach to the identification of sequence-specific readers for epigenetic DNA modifications on cytosine”

Legend:
Assay in all cases: DAPPL (digital affinity profiling via proximity ligation, sequencing); 10 mM Tris-HCl pH 7.5, 50 mM NaCl, 1 mM DTT, 4% glycerol, room temperature, 30 min; GST-TFs on glutathione beads, 16-mer random dsDNA library, 0.1% formaldehyde crosslink after washing; high values mean tight binding
[1] = target: T1, FLI1 (Homo sapiens, UniProt Q01543 1-452); conditions: protein: recombinant; tags: N-terminal GST; dsDNA, one strand shown
T1 sequence: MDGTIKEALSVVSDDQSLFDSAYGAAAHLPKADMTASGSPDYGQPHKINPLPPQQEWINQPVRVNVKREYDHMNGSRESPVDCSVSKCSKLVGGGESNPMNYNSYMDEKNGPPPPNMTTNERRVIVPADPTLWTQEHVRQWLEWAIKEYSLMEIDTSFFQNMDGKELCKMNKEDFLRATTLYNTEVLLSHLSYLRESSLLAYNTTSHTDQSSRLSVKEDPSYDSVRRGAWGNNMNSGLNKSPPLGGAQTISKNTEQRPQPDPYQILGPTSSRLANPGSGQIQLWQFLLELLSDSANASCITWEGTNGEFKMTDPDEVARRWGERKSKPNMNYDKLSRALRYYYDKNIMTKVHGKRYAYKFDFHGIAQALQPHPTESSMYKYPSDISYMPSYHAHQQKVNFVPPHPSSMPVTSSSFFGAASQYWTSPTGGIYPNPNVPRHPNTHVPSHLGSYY
Outline: (§1)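 Sequencing on an Illumina NextSeq500 followed washing, crosslinking with 0.1% formaldehyde, proximity ligation (BsaI/T4 ligase, 1 h, 37 °C) and PCR amplification of pools that had been incubated for 30 min at room temperature with 200 nmole of a random double-stranded 16-mer DNA library in Tris/NaCl/DTT/glycerol buffer. Each pool held DNA-barcoded human transcription factors, expressed in yeast as GST fusions and captured on glutathione beads, plus a tag-only sample. Binding signal is a hexamer's read frequency for a factor divided by its frequency in the tag-only sample.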

[2] = target: T2, ELK1 (Homo sapiens, UniProt P19419 1-428); conditions: protein: recombinant; tags: N-terminal GST; dsDNA, one strand shown
T2 sequence: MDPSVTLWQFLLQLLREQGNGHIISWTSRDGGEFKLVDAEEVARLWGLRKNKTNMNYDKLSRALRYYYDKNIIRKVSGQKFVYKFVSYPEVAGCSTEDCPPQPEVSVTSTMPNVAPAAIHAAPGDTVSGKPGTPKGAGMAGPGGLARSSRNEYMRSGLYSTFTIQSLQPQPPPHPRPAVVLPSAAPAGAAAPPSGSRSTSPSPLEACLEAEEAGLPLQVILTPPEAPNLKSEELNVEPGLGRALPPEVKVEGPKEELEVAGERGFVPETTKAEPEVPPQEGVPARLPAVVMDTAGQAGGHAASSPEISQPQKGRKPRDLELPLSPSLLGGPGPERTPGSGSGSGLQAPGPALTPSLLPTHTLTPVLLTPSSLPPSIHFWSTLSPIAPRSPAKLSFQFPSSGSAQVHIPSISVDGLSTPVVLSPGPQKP
Outline: as §1

[3] = target: T3, GABPA (Homo sapiens, UniProt Q06546 1-454); conditions: protein: recombinant; tags: N-terminal GST; dsDNA, one strand shown
T3 sequence: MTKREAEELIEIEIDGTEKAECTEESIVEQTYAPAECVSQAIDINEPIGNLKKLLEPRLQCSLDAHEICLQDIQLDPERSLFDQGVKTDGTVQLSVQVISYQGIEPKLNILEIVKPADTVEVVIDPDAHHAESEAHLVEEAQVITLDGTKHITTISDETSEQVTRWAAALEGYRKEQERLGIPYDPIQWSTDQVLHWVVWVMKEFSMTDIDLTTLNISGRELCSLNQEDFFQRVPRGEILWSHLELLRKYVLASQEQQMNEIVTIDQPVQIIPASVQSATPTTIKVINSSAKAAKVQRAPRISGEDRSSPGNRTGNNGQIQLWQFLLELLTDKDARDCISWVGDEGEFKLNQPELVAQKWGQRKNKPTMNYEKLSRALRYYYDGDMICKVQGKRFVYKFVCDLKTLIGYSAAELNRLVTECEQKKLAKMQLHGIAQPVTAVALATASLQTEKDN
Outline: as §1

[4] = target: T4, ERG (Homo sapiens, UniProt P11308 1-479); conditions: protein: recombinant; tags: N-terminal GST; dsDNA, one strand shown
T4 sequence: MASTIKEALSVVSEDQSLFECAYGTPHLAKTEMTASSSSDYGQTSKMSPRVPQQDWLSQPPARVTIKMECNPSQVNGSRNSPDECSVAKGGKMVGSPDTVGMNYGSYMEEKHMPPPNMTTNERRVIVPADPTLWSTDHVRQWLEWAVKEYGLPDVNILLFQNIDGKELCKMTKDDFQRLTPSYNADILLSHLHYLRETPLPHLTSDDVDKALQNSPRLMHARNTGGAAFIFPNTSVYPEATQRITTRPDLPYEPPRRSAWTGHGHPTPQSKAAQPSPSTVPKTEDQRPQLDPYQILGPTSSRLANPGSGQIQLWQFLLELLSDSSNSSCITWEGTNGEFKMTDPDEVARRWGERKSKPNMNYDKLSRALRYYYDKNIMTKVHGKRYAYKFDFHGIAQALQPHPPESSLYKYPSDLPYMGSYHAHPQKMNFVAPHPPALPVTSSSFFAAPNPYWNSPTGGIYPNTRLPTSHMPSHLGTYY
Outline: as §1

[5] = target: ELF1 (Homo sapiens, UniProt P32519 1-619); conditions: protein: recombinant; tags: N-terminal GST; dsDNA, one strand shown
Sequence of ELF1 (P32519 whole entry): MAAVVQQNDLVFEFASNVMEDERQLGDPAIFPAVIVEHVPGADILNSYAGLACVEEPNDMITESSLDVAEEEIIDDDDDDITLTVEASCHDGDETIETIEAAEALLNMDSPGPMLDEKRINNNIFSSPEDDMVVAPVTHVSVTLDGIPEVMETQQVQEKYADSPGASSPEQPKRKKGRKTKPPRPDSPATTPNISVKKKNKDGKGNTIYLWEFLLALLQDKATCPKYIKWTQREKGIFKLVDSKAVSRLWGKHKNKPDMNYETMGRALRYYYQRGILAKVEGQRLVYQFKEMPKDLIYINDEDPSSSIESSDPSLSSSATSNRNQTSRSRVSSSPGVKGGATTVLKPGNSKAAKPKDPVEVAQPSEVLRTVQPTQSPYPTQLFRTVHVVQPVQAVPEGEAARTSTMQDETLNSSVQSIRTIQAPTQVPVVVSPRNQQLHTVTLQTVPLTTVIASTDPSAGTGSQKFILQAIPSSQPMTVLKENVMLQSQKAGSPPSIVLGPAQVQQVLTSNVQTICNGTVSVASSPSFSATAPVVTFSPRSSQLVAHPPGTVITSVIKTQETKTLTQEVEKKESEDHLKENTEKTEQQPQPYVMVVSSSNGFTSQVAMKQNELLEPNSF
Outline: as §1

[6] = target: T5, EHF (Homo sapiens, UniProt Q9NZC4 1-300); conditions: protein: recombinant; tags: N-terminal GST; dsDNA, one strand shown
T5 sequence: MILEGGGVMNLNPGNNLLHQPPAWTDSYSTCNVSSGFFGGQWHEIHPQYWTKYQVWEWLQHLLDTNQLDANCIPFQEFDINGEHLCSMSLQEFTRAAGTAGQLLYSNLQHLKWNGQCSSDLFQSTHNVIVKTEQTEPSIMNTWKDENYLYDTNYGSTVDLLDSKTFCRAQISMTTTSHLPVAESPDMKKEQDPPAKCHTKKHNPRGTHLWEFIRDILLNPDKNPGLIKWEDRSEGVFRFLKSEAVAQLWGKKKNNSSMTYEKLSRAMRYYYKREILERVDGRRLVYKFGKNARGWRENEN
Outline: as §1

[7] = target: SPI1 (Homo sapiens, UniProt P17947 1-270); conditions: protein: recombinant; tags: N-terminal GST; dsDNA, one strand shown
Outline: as §1

[8] = target: SPIB (Homo sapiens, UniProt Q01892 1-262); conditions: protein: recombinant; tags: N-terminal GST; dsDNA, one strand shown
Sequence of SPIB (Q01892 whole entry): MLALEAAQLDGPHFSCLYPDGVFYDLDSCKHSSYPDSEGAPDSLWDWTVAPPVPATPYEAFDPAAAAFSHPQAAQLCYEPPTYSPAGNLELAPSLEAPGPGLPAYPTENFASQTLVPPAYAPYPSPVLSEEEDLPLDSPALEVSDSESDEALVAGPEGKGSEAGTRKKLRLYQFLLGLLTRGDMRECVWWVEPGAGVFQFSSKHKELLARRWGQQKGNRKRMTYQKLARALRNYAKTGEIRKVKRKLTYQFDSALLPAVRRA
Outline: as §1

[9] = target: T6, ELK3 (Homo sapiens, UniProt P41970 1-407); conditions: protein: recombinant; tags: N-terminal GST; dsDNA, one strand shown
T6 sequence: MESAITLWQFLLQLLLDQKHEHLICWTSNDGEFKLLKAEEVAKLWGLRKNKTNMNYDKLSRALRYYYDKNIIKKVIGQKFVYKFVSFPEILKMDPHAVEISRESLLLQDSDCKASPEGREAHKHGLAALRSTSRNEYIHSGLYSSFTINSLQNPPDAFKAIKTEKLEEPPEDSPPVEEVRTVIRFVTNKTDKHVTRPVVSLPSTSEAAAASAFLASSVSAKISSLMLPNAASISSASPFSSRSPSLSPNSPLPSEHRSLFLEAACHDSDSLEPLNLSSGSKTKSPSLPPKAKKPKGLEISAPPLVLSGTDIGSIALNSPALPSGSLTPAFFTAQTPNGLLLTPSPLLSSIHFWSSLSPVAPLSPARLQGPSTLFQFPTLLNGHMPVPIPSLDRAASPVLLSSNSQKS
Outline: as §1

[10] = target: T7, FEV (Homo sapiens, UniProt Q99581 1-238); conditions: protein: recombinant; tags: N-terminal GST; dsDNA, one strand shown
T7 sequence: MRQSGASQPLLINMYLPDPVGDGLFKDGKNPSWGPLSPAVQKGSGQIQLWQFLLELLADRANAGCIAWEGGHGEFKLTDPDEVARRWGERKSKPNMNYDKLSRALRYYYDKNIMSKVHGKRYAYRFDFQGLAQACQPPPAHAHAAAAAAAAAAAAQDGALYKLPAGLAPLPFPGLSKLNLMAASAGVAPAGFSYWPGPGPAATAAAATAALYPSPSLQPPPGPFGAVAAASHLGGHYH
Outline: as §1

[11] = target: ETV5 (Homo sapiens, UniProt P41161 1-510); conditions: protein: recombinant; tags: N-terminal GST; dsDNA, one strand shown
Sequence of ETV5 (P41161 whole entry): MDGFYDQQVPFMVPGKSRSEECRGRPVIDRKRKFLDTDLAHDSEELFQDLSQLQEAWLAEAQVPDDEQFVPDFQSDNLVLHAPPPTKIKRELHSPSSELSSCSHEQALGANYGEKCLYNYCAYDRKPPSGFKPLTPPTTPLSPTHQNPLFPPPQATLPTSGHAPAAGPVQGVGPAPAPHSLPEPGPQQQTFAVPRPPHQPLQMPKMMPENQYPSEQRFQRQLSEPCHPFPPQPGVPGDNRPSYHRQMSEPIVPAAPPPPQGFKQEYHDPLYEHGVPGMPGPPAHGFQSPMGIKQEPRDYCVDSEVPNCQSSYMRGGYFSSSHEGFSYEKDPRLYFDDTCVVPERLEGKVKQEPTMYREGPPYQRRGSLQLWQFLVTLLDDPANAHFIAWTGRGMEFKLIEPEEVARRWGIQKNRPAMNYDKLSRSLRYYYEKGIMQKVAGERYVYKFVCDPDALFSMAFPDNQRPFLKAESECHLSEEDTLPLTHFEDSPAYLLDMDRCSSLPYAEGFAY
Outline: as §1

[12] = target: HSF1 (Homo sapiens, UniProt Q00613 1-529); conditions: protein: recombinant; tags: N-terminal GST; chain copies: 3; dsDNA, one strand shown
Sequence of HSF1 (Q00613 whole entry): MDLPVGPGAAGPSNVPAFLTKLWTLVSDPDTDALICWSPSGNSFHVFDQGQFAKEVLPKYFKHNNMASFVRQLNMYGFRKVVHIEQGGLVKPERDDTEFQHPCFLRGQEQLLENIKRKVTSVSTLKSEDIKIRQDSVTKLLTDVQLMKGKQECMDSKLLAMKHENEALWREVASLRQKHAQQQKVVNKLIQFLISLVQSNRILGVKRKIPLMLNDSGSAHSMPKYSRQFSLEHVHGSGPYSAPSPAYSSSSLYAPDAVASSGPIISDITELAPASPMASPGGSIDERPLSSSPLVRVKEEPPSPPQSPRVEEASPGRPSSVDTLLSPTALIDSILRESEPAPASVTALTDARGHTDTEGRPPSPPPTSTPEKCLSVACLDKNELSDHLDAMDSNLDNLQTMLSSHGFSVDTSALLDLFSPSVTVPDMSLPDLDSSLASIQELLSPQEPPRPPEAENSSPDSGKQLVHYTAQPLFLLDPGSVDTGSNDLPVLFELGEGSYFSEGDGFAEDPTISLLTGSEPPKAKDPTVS
Outline: as §1

[13] = target: T8, SPIC (Homo sapiens, UniProt Q8N5J4 1-248); conditions: protein: recombinant; tags: N-terminal GST; dsDNA, one strand shown
T8 sequence: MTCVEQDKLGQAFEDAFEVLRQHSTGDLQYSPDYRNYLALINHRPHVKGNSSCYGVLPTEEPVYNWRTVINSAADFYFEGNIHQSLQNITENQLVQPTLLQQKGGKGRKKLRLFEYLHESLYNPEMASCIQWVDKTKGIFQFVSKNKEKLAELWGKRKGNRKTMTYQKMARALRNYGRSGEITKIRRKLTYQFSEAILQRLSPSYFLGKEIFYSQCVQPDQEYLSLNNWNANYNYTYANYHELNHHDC
Outline: as §1

[14] = target: ELF4 (Homo sapiens, UniProt Q99607 1-663); conditions: protein: recombinant; tags: N-terminal GST; dsDNA, one strand shown
Sequence of ELF4 (Q99607 whole entry): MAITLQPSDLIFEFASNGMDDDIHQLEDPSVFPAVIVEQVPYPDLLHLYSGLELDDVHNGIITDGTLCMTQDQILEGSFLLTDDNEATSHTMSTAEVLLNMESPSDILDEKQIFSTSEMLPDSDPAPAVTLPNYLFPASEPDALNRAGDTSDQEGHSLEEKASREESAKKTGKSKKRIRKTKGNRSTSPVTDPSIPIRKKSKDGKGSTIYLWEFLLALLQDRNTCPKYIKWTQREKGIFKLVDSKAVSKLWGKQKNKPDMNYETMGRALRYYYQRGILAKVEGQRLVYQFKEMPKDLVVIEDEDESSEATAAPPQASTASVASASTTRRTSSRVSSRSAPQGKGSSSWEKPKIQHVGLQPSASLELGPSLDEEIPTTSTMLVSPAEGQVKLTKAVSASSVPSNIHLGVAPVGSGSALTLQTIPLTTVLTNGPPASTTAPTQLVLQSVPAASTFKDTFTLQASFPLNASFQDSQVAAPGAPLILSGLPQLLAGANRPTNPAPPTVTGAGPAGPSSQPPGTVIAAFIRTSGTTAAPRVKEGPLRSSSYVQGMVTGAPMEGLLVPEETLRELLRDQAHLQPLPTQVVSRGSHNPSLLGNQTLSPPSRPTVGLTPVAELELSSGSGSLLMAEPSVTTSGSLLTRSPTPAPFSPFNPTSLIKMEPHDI
Outline: as §1

[15] = target: T9, ELK4 (Homo sapiens, UniProt P28324-2 1-405); conditions: protein: recombinant; tags: N-terminal GST; dsDNA, one strand shown
T9 sequence: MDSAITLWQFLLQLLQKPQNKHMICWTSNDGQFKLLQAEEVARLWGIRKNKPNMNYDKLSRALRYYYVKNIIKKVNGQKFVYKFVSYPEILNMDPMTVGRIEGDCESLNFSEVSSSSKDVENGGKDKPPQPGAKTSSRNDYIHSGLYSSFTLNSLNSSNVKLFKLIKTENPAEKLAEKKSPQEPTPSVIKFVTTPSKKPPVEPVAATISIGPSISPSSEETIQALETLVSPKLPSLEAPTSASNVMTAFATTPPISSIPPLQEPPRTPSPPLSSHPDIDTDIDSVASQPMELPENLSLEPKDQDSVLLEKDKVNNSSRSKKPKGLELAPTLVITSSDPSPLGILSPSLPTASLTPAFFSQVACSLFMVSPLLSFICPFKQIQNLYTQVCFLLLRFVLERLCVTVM
Outline: as §1

[16] = target: T10, ETV2 (Homo sapiens, UniProt O00321 1-342); conditions: protein: recombinant; tags: N-terminal GST; dsDNA, one strand shown
T10 sequence: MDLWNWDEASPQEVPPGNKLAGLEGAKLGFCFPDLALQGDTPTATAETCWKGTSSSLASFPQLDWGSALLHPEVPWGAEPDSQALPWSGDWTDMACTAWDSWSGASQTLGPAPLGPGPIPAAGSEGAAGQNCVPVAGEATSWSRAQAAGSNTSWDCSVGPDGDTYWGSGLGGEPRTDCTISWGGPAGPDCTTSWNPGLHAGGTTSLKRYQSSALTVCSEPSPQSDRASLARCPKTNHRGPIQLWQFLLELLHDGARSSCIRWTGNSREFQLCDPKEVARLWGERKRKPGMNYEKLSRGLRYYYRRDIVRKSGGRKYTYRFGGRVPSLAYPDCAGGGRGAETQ
Outline: as §1

[17] = target: T11, ELF3 (Homo sapiens, UniProt P78545 1-371); conditions: protein: recombinant; tags: N-terminal GST; dsDNA, one strand shown
T11 sequence: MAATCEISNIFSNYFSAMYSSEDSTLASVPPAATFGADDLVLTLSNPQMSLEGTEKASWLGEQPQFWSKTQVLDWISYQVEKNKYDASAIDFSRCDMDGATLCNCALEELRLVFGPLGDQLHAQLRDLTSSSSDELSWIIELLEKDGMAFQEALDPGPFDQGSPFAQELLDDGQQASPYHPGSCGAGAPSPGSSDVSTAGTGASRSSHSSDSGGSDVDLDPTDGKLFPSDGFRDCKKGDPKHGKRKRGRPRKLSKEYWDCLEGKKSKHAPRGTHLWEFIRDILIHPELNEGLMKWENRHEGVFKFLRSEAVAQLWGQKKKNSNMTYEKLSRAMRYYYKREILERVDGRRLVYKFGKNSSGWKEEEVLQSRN
Outline: as §1

[18] = target: CRX (Homo sapiens, UniProt O43186 1-299); conditions: protein: recombinant; tags: N-terminal GST; dsDNA, one strand shown
Sequence of CRX (O43186 whole entry): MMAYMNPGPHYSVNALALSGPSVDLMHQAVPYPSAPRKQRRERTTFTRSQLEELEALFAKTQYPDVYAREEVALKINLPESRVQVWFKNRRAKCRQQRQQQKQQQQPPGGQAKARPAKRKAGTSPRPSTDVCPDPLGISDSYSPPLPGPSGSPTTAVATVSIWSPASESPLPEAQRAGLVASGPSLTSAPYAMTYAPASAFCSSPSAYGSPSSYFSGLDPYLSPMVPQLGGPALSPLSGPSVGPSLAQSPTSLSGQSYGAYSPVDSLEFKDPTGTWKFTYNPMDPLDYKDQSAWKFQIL
Outline: as §1

[19] = target: ETV1 (Homo sapiens, UniProt P50549 1-477); conditions: protein: recombinant; tags: N-terminal GST; dsDNA, one strand shown
Sequence of ETV1 (P50549 whole entry): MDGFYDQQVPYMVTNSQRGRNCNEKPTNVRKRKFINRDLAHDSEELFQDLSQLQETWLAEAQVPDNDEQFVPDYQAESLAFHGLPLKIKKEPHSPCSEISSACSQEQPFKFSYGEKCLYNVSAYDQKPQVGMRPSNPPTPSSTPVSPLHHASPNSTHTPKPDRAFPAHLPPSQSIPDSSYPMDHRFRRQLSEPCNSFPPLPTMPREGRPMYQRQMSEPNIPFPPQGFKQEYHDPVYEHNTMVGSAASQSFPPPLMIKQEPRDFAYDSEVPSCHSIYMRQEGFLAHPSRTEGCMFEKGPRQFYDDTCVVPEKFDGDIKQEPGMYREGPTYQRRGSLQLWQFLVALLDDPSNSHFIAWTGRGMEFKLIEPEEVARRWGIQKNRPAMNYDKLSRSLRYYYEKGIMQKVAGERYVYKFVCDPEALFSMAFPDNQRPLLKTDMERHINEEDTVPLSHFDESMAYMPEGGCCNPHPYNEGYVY
Outline: as §1

CGATTG
binding signal [1]: 1.22 fold enrichment (6-mer frequency, TF over GST control) | binding signal [2]: 1.29 fold enrichment (6-mer frequency, TF over GST control) | binding signal [3]: 1.24 fold enrichment (6-mer frequency, TF over GST control) | binding signal [4]: 1.26 fold enrichment (6-mer frequency, TF over GST control) | binding signal [5]: 1.24 fold enrichment (6-mer frequency, TF over GST control) | binding signal [6]: 1.1 fold enrichment (6-mer frequency, TF over GST control) | binding signal [7]: 1.22 fold enrichment (6-mer frequency, TF over GST control) | binding signal [8]: 1.19 fold enrichment (6-mer frequency, TF over GST control) | binding signal [9]: 1.24 fold enrichment (6-mer frequency, TF over GST control) | binding signal [10]: 1.12 fold enrichment (6-mer frequency, TF over GST control) | binding signal [11]: 1.18 fold enrichment (6-mer frequency, TF over GST control) | binding signal [12]: 1.21 fold enrichment (6-mer frequency, TF over GST control) | binding signal [13]: 1.08 fold enrichment (6-mer frequency, TF over GST control) | binding signal [14]: 1.28 fold enrichment (6-mer frequency, TF over GST control) | binding signal [15]: 1.34 fold enrichment (6-mer frequency, TF over GST control) | binding signal [16]: 1.08 fold enrichment (6-mer frequency, TF over GST control) | binding signal [17]: 1.14 fold enrichment (6-mer frequency, TF over GST control) | binding signal [18]: 1.16 fold enrichment (6-mer frequency, TF over GST control) | binding signal [19]: 1.16 fold enrichment (6-mer frequency, TF over GST control)
